Bioassay records as filed in PubChem.
Rows were chosen to be rich in hits. Some 11% of all compounds tested hit in one or more screens of this group.
CBFb-RUNX1 inh: CBF-beta/RUNX1 interaction disruption | Potency, µM (doses to about 59.8 µM), usual class: inhibitors | AlphaScreen CBFb-His/RUNX1-biotin binding, biochemical | 230,000 tested, under 10 active
Target sequence (Q01196 whole entry, looked up): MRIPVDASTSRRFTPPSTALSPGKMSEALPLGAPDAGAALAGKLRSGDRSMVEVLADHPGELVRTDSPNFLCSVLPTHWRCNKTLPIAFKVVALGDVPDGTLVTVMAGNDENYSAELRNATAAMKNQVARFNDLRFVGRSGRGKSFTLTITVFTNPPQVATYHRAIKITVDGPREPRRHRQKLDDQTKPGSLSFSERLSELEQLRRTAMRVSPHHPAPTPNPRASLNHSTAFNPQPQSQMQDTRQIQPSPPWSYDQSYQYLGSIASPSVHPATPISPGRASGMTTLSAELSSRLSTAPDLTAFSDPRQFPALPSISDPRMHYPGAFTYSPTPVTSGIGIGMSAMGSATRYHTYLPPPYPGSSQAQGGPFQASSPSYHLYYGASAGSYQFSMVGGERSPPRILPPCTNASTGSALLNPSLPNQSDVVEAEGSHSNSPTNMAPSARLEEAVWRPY
Target sequence (Q13951 whole entry, looked up): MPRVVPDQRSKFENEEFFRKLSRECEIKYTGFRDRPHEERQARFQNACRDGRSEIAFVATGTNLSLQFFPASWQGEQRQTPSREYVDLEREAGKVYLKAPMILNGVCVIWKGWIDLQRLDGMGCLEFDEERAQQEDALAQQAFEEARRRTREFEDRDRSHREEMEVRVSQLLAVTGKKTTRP
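Bead-based AlphaScreen assay; binding partners His-tagged CBF-beta and biotinylated RUNX1 at 30 nM each. Compound exposure 15 min after a 20-min protein preincubation; bead step 90 min; all steps at room temperature.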
ALDH1A1 block: blocks purified human ALDH1A1 activity. P00352. Purified ALDH1A1, NADH fluorescence, propionaldehyde substrate. Potency, µM (top dose mostly 75.3 µM), actives largely listed as inhibitors. 7.3% of 220,000 active. AID 1030; active = well fitted inhibition curve with a large enough effect, not every such curve was filed as active; inconclusive = small, poorly fitted or top-dose-only effect, or another doubt; inactive = no such curve, though single readings can be large or run the other way
HPGD block: blocks human HPGD enzyme activity | purified HPGD, NADH fluorescence kinetic, PGE2 substrate | Potency, µM, hits mostly inhibitors | P15428 | 4.3% of 150,000 active; active = well fitted inhibition curve with a large enough effect, not every such curve was filed as active; inconclusive = small, poorly fitted or top-dose-only effect, or another doubt; inactive = no such curve, though single readings can be large or run the other way
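20 nM HPGD preincubated 15 min at room temperature with compound in 50 mM Tris-HCl pH 8, 0.01% Tween 20. Started with 1 mM NAD+ and 30 uM prostaglandin E2; NADH fluorescence (360/450 nm) read 5 times over 30-s intervals, last minus first.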
HttQ103 aggreg: reduces HttQ103-GFP aggregates in PC12 cells; PC12 HttQ103-GFP aggregates, Acumen cytometry, 40 h; Potency, µM (series often up to 46.1 µM), hits mostly inhibitors; 1.1% of 220,000 active; AID 1688; also: nearly all actives have a fitted effect of over 60% in size
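Compounds (qHTS titration) were added to PC12 cells expressing an ecdysone-driven HTT exon 1 Q103–GFP fusion after induction with 100 nM tebufenozide. Aggregate formation was measured as GFP objects in cell lysates.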
HTT ATP protect: cytoprotection in Huntington HTT-Q103 PC12 cell model; Potency, µM (titrated, usually from 56.4 µM), actives largely listed as activators; PC12 HTT-Q103 induced, cytoprotection, ATP luminescence, 40 h; 0.14% of 230,000 active; also: nearly all actives have a fitted effect of over 45% in size
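ATP quantification (ATPlite) reports survival of PC12 cells in which tebufenozide, 100 nM final, switches on Htt exon 1 with 103 glutamines linked to GFP; compounds are titrated.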
PNC inhibitor: inhibitors of perinucleolar compartment assembly | PC3M PTB-GFP, PNC prevalence imaging, 16 h; active compounds read low | activity change (PNC), negative = inhibition, % at 10 µM | 3.1% of 140,000 active | AID 2417;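 active = readout at or below -70, meaning at least 70% loss of cells showing the perinucleolar compartment, a nuclear body marking cancer cells; inconclusive = readout between -30 and a set limit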
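PC3M cells stably expressing PTB-GFP, 750–1000 cells/well, treated 16 h at 37 °C with compound (23 nl of library stock), in duplicate. After paraformaldehyde fixation and Hoechst stain, imaged at 20x; PNC prevalence scored by image analysis.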
Large screens that a line does not name were inactive. Unless noted, calls follow the shape of the dose curve; as a rule, active = well fitted curve in the direction sought with a large enough effect; inconclusive = small, poorly fitted or top-dose-only effect, or another doubt; inactive = no such curve, though single readings can be large; an effect the other way counts as inactive or inconclusive.

Cc1cc(/C=C2\Cc3ccccc3C2=O)c(C)n1-c1ccccc1	ALDH1A1 block 7.9µM, HPGD block inconclusive, HttQ103 aggreg inconclusive, PNC inhibitor inconclusive
O=C(c1cnccn1)N1CCN(c2ccccc2)CC1	none
COC(CNC(=O)c1ccc2c(c1)nc(C)n2-c1ccc(F)c(F)c1)OC	HPGD block 11µM, PNC inhibitor -91
Fc1ccc(Nc2ncnc3sc4c(c23)CCC4)cc1	HttQ103 aggreg inconclusive, PNC inhibitor inconclusive
COc1ccccc1-c1nc(S(=O)(=O)c2ccc(Cl)cc2)c(N(C)C)o1	ALDH1A1 block 24µM
CCc1nc(Nc2ccc(N3CCN(C(C)=O)CC3)cc2)c2oc3ccccc3c2n1	ALDH1A1 block inconclusive, HttQ103 aggreg inconclusive, PNC inhibitor inconclusive (no result: CBFb-RUNX1 inh, HPGD block)
O=C1CCCN1CC(O)CS(=O)(=O)c1ccccc1 (stereo not drawn)	none
Cc1cc(N2CCN(c3ccccc3)CC2)n2ncnc2n1	none (no result: HPGD block, PNC inhibitor)
CCNC(=O)[C@@H]1CCCN1C(=O)[C@H](CCCN=C(N)N)NC(=O)[C@H](CC(C)C)NC(=O)[C@@H](CC(C)C)NC(=O)[C@H](Cc1ccc(O)cc1)NC(=O)[C@H](CO)NC(=O)[C@H](Cc1c[nH]c2ccccc12)NC(=O)[C@H](Cc1cnc[nH]1)NC(=O)[C@@H]1CCC(=O)N1	none (no result: CBFb-RUNX1 inh, HttQ103 aggreg, HTT ATP protect, PNC inhibitor)
CC1Cc2ccccc2N1C(=O)CSC1=NCCS1 (stereo not drawn)	ALDH1A1 block inconclusive
O=C1OCCC1Sc1nc2cc(Cl)ccc2n1Cc1ccccc1 (stereo not drawn)	ALDH1A1 block 25µM
CCc1nnc(NC(=O)CSc2nnc(-c3cccnc3)n2CC)s1	HttQ103 aggreg inconclusive, PNC inhibitor -104
CO[C@@H]1/C=C\CC(=O)N[C@@H](C)C(=O)OC[C@@H](OC)[C@H](C)CCCC(=O)OC[C@H]1C	none (no result: HPGD block, HttQ103 aggreg, PNC inhibitor)
COc1ccc2nc(NCN3C(=O)c4ccccc4C3=O)sc2c1	none (no result: CBFb-RUNX1 inh, HttQ103 aggreg, PNC inhibitor)
CCC1OCCC=CC1C (stereo not drawn)	HTT ATP protect inconclusive (no result: HPGD block, HttQ103 aggreg, PNC inhibitor)
Cc1c(Cl)ccc2c(C(=O)NC(C)c3ccncc3)cc(-c3ccncc3)nc12 (stereo not drawn)	ALDH1A1 block 1.1µM (no result: HPGD block, PNC inhibitor)
Cc1ccc(-c2nnn(C(C)C(=O)N3c4ccccc4CCc4ccccc43)n2)cc1 (stereo not drawn)	none
Cc1cc(N2CCCCC2)ccc1[N+](=O)[O-]	HPGD block 22.4µM
CN(C)CCC#CC(O)(c1ccccc1)c1ccccc1	ALDH1A1 block 25µM
COC(=O)C/C=C/[C@@H](C)[C@H](NC(=O)OCC(Cl)(Cl)Cl)c1cccc(OC)c1	HTT ATP protect inconclusive (no result: HttQ103 aggreg, PNC inhibitor)
COc1ccc2cc(C(c3nnnn3C3CCCC3)N3CCc4ccccc4C3)c(=O)[nH]c2c1 (stereo not drawn)	ALDH1A1 block 18µM, HPGD block inconclusive
Cc1sc2cc3c(c(C(=O)c4ccccc4)[n+]2c1C)-c1cccc2cccc-3c12	HttQ103 aggreg 8.9µM (no result: HTT ATP protect)
O=C1N=C(c2ccccc2)S/C1=C\c1cccs1	ALDH1A1 block 3.5µM, HPGD block 5.6µM
C=C(C)CN=C1SC(C(=O)Nc2sc3c(c2C(=O)OC)CCC3)C(N)=C1C(N)=O (stereo not drawn)	ALDH1A1 block 25µM, HPGD block inconclusive
CCOC(=O)C1(CC2CCCCO2)CCN(Cc2nc3ccccc3[nH]2)CC1 (stereo not drawn)	none (no result: HPGD block, PNC inhibitor)
Cc1cccc(C(=O)c2cnc3ccccc3c2-c2ccccc2)c1	CBFb-RUNX1 inh inconclusive, ALDH1A1 block 12.6µM, HPGD block inconclusive, HttQ103 aggreg inconclusive
CN1CCC2(CC1)N=C(c1ccc(F)cc1)C(=S)N2C(=O)c1ccc(C(C)(C)C)cc1	ALDH1A1 block 18µM, HttQ103 aggreg inconclusive (no result: HPGD block)
Cc1ccc(N2C(=O)C(F)(F)C2c2ccccc2)cc1 (stereo not drawn)	none (no result: HPGD block, PNC inhibitor)
CC1=C([N+](=O)[O-])C(c2cccc(Br)c2)C2=C(N1)c1ccccc1C2=O (stereo not drawn)	CBFb-RUNX1 inh inconclusive, ALDH1A1 block inconclusive, HPGD block 16µM, HttQ103 aggreg inconclusive, PNC inhibitor -83
OCC1(CO)COC(C(Cl)(Cl)Cl)OC1	none (no result: CBFb-RUNX1 inh, ALDH1A1 block, HPGD block, PNC inhibitor)
O=C(NC1CCCC1)C(c1ccncc1)N(Cc1cccs1)C(=O)c1csnn1 (stereo not drawn)	ALDH1A1 block 3.55µM, HttQ103 aggreg inconclusive
C[C@@H](c1ccccc1)N1C(=O)[C@H]2[C@H]3[C@H](O)[C@H](O)C/C(=N/NC(=O)OCc4ccccc4)[C@H]3CC[C@@H]2C1=O	none (no result: HPGD block, HttQ103 aggreg, PNC inhibitor)
Cc1ccc2c(c1Br)/C(=N/N1C(=O)c3ccccc3C1=O)C(=O)N2	ALDH1A1 block 0.751µM, HttQ103 aggreg inconclusive
Cc1ccc(S(=O)(=O)NCCCC(=O)C=[N+]=[N-])cc1	ALDH1A1 block 12.6µM, PNC inhibitor -108.7
COc1ccc(S(=O)(=O)NCCC(=O)NCc2cccs2)cc1	none
Cc1ccc2cc(C(c3nnnn3C3CCCC3)N3CCN(c4ccc(F)cc4)CC3)c(=O)[nH]c2c1 (stereo not drawn)	ALDH1A1 block 11µM
O=[N+]([O-])c1ccccc1S(=O)(=O)N1CCN(Cc2ccsc2)CC1	ALDH1A1 block inconclusive (no result: HPGD block, PNC inhibitor)
COc1cccc([C@@H]2Oc3ccc(OC)cc3/C(=N/O[C@@H](C)c3cn([C@H]4COC[C@H]4O)nn3)[C@@H]2O)c1	none (no result: HPGD block, HttQ103 aggreg, PNC inhibitor)
c1ccc(-c2nc(CSc3nnnn3-c3ccccc3)cs2)cc1	CBFb-RUNX1 inh inconclusive, ALDH1A1 block 14.1µM, PNC inhibitor inconclusive
Cc1sc2nc(CSCC(=O)Nc3ccc(N4CCOCC4)cc3)[nH]c(=O)c2c1C	ALDH1A1 block 11µM (no result: HPGD block, PNC inhibitor)
COc1ccc(-c2nnc3ccc(SC(C(C)=O)C(C)=O)nn23)cc1OC	HPGD block 14.1µM
CCC(=O)Nc1ncnc2ncn(C(=O)CC)c12	none (no result: CBFb-RUNX1 inh, HttQ103 aggreg, PNC inhibitor)
O=C(NCc1ccccn1)Nc1ccc(Cl)c(Cl)c1	HttQ103 aggreg inconclusive, PNC inhibitor -84.3
CC1(C)Cc2c(sc3nc(-c4cccs4)n(N)c(=O)c23)CO1	HttQ103 aggreg 10µM
COc1ccccc1CN1CCNC(=O)C1CC(=O)NCCCn1cccn1 (stereo not drawn)	ALDH1A1 block 25.1µM (no result: HPGD block, PNC inhibitor)
O=C1c2cccc3c(Nc4ccccc4Cl)c([N+](=O)[O-])cc(c23)C(=O)N1CCO	HPGD block 1.4µM, HttQ103 aggreg 10µM
